In PubChem BioAssay (EPA / NIEHS):
The source made the active and inactive calls. How the source made its calls, unless noted: active means hit-call score of the fitted dose curve at least 0.9, where 1 is the maximum; inactive means score below 0.9.

System: IYD (gene 389434)
Assay: CCTE_GLTED_hIYD: CCTE's human Iodotyrosine Deiodinase (xIYD) Inhibition Assay, Great Lakes Toxicology and Ecology Division (GLTED) Lab (AID 2284317; active means hit-call score of the fitted dose curve at least 0.9, where 1 is the maximum;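 further: cell-free human IYD enzyme made in baculovirus insect cells; iodide freed from monoiodotyrosine measured by cerium arsenite color change at 420 nm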)
Settings: not given
How it was run: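 Deiodination of MIT by insect-cell-produced human IYD is measured after a 3 h incubation with test chemical. Free iodide passes through a Dowex column and accelerates Sandell-Kolthoff Ce4+ reduction, read at 420 nm; run in triplicate.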
With `CCOC(=O)O[C@H](C)OC(=O)c1ccc2c(c1)cc(C(=O)NC1CCN(C(C)C)CC1)n2Cc1cc(-c2ccc(Cl)s2)on1` the AC50 was 56.4 µM (active).
In the case of `CN(C[C@@H](CC[N+]12CCC(C3CCCCC3)(CC1)CC2)c1ccc(Cl)c(Cl)c1)C(=O)c1cc(C(F)(F)F)cc(C(F)(F)F)c1`, the AC50 is reported as 45.2 µM (active).
In the case of `CN(C)c1ccc(C(=C2C=CC(=[N+](C)C)C=C2)c2ccc(N(C)C)cc2)cc1`, the outcome is reported as “inactive”.
For `CCCCCCCCCCCC[N+](C)(C)C`, the outcome was “inactive”.
With `CCCCCCCCOC(=O)c1cc(O)c(O)c(O)c1` the AC50 was 77 µM (active).
With `CC(C)(c1cc(Br)c(O)c(Br)c1)c1cc(Br)c(O)c(Br)c1` the AC50 was 66.2 µM (active).
In the case of `CC(C)(C)c1csc(-c2cc3cc(OCc4ccccc4CC(=O)O)ccc3o2)n1`, the AC50 is reported as 68.7 µM (active).
With `CCN(Cc1cccc(S(=O)(=O)O)c1)c1ccc(C(=C2C=CC(=[N+](CC)Cc3cccc(S(=O)(=O)O)c3)C=C2)c2ccccc2S(=O)(=O)[O-])cc1` the AC50 was 100 µM (active).
With `Cc1oc2c(NC(=O)c3c(Cl)cccc3Cl)cccc2c1C(C)(C)O` the outcome was “inactive”.
For `Clc1cc(Cl)c2c(c1)N=C1CCCCCN1C2`, the outcome was “inactive”.
For `O=c1c(-c2ccc(O)cc2)coc2cc(O)cc(O)c12`, the outcome was “inactive”.

System: not listed separately
Assay: CCTE_Deisenroth_5AR_NBTE_acceptor: CCTE's 5alpha-reductase NanoBRET Target Engagement Assay - Autofluorescence Screen, Deisenroth Lab (AID 2284321);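 further: compound fluorescence in the acceptor channel under 460 nm excitation flags autofluorescence artifacts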
Settings: actives raise or lower the signal
How it was run: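 HEK293T cell-based NanoBRET assay read 5 h after dosing; this acceptor channel serves as an autofluorescence artifact screen. Chemicals at nominal 100 uM were scanned in three independent runs (n=3), excitation 460 nm. Fitting was bidirectional versus DMSO baseline.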
For `CN1C(=O)CC[C@H]1c1cccnc1`, the outcome was “inactive”.
In the case of `CN1C(=O)N(c2ccccc2Br)Cc2cnc(Nc3ccc4c(c3)OCC(CO)O4)nc21` (stereo not given), the outcome is reported as “inactive”.
With `O=c1[nH]sc2ccccc12` the AC50 was 82.8 µM (active).
With `O=C(O)Cc1cc(I)c(Oc2ccc(O)c(I)c2)c(I)c1` the AC50 was 14.3 µM (active).
In the case of `CN(C[C@@H](CC[N+]12CCC(C3CCCCC3)(CC1)CC2)c1ccc(Cl)c(Cl)c1)C(=O)c1cc(C(F)(F)F)cc(C(F)(F)F)c1`, the AC50 is reported as 16.1 µM (active).
In the case of `CCCCCCCCCCCO`, the outcome is reported as “inactive”.
For `CN(C)c1ccc(C(=C2C=CC(=[N+](C)C)C=C2)c2ccc(N(C)C)cc2)cc1`, the AC50 was 4.78 µM (active).
With `CCCCCCCCOC(=O)c1cc(O)c(O)c(O)c1` the AC50 was 61.4 µM (active).
For `CCN(Cc1cccc(S(=O)(=O)O)c1)c1ccc(C(=C2C=CC(=[N+](CC)Cc3cccc(S(=O)(=O)O)c3)C=C2)c2ccccc2S(=O)(=O)[O-])cc1`, the AC50 was 21.7 µM (active).
With `NCc1cccc(C2CCN(C(=O)c3ccc(C#Cc4ccccc4F)o3)CC2)c1` the outcome was “inactive”.
In the case of `CO[C@H]1/C=C/O[C@@]2(C)Oc3c(C)c(O)c4c(O)c(c(/C=N/N5CCN(C)CC5)c(O)c4c3C2=O)NC(=O)/C(C)=C\C=C\[C@H](C)[C@H](O)[C@@H](C)[C@@H](O)[C@@H](C)[C@H](OC(C)=O)[C@@H]1C`, the outcome is reported as “inactive”.
For `COc1cc(C(=O)NC2CCN(C)CC2)ccc1Nc1ncc2c(n1)N(C1CCCC1)CC(F)(F)C(=O)N2C`, the outcome was “inactive”.
For `O=c1c(-c2ccc(O)cc2)coc2cc(O)cc(O)c12`, the outcome was “inactive”.
With `CCN(CC)C(=O)c1cc(S(=O)(=O)Cc2ccccc2)c(N2CCC(c3ccccc3)CC2)cc1N(CC)CCN(C)C` the outcome was “inactive”.
